A word on the AC50: it is the midpoint of the concentration-response curve, whichever way the signal moves.

Inconclusive results are not listed. Active and inactive are the calls of the source. How the source made its calls: active means hit-call score of the fitted dose curve at least 0.9, where 1 is the maximum; inconclusive means response in the unintended direction; inactive means score below 0.9.

Sequence of Histone deacetylase 3 (Homo sapiens) (O15379 whole entry, looked up): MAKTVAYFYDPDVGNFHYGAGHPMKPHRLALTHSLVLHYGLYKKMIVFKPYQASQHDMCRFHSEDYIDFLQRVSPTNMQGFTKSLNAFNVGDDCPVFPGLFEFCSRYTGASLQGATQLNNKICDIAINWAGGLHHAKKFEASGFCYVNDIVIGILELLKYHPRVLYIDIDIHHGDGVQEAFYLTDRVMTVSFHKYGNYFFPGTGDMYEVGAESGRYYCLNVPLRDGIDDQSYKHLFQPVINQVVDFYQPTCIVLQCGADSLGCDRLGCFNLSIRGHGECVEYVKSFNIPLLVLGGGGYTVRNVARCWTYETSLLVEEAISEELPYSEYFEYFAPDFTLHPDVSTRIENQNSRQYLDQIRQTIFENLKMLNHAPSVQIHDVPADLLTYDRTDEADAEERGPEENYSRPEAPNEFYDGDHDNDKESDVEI
Sequence of human Fibroblast Growth Factor Receptor 1 (FGFR1), FGFR1 (gene 2260) (P11362 whole entry, looked up): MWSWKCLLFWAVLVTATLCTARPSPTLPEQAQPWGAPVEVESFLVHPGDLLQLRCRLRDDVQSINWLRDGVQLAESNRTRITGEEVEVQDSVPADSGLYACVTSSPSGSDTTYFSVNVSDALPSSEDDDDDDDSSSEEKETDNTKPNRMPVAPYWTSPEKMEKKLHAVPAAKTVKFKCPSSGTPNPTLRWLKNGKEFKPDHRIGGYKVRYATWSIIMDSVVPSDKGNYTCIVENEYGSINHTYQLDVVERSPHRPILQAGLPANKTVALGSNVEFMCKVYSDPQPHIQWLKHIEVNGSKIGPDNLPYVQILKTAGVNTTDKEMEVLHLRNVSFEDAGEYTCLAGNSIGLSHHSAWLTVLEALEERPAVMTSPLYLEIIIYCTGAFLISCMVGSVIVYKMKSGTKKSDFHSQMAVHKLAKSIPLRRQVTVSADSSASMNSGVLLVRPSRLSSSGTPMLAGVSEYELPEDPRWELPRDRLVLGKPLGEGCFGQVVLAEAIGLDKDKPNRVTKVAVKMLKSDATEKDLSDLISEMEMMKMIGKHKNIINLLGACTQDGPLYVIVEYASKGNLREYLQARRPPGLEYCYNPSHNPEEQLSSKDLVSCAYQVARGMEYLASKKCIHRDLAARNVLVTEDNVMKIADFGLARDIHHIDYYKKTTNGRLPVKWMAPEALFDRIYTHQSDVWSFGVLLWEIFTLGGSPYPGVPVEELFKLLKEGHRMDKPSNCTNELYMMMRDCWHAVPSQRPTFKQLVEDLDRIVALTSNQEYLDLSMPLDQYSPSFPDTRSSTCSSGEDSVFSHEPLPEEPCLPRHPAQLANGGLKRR

For the first test, the target named is human Fibroblast Growth Factor Receptor 1 (FGFR1), FGFR1 (gene 2260) (UniProt P11362). As to the kind of experiment: NVS_ENZ_hFGFR1: NovaScreen (NVS) Enzymatic Assay for human Fibroblast Growth Factor Receptor 1 (FGFR1) (AID 2283159).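 On AC50: hits lower the signal so potencies describe inhibitors of the kinase.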 The gist of the method:
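Cell-free recombinant kinase with fluorescent substrate, product separated by electrophoretic mobility shift; read 1 hour after dosing, loss of signal relative to DMSO. Initial screen in duplicate at 25 uM, actives followed in concentration series.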
With `Clc1ccc(C(c2ccccc2Cl)C(Cl)(Cl)Cl)cc1` (stereo unspecified), the result was inactive.

For `ClC(Cl)=C(c1ccc(Cl)cc1)c1ccc(Cl)cc1`, the compound was classed as inactive.

With `C=CC(=O)NCNC(=O)C=C`, the compound was classed as inactive.

Take `O=C(N[C@H]1CN2CCC1CC2)c1cc2ccoc2cn1`: the compound was called inactive.

As to `CCCCCCOC(=O)c1ccccc1C(=O)OCCCCCC`, the outcome was inactive.

Take `Cc1ccccc1CO[C@@H]1C[C@@]2(C(C)C)CC[C@]1(C)O2`: the call was inactive.

With `CC(c1ccc(O)cc1)(c1ccc(O)cc1)c1ccc(O)cc1`, the AC50 is 25 µM (active).

In the case of `c1cc2ccc3cccc4ccc(c1)c2c34`, the call was inactive.

As to `Cc1cccc([N+](=O)[O-])c1`, the compound was called inactive.

Consider `O=S(=O)(O)C(F)(F)C(F)(F)C(F)(F)C(F)(F)F`, for which the result was inactive.

Another test has as its target Histone deacetylase 3 (Homo sapiens) (UniProt O15379). As to the kind of experiment: NVS_ENZ_hHDAC3: NovaScreen (NVS) Enzymatic Assay for human Histone Deacetylase 3 (HDAC3) (AID 2283163). The protocol:
NVS_ENZ_hHDAC3 is a biochemical, single-readout assay that uses extracted gene-proteins in a cell-free assay. Measurements were taken 1 hour after chemical dosing in a 384-well plate.NVS_ENZ_hHDAC3 is one of one assay component(s) measured or calculated from the NVS_ENZ_hHDAC3 assay. It is designed to make measurements of enzyme activity, a form of enzyme reporter, as detected with fluorescence intensity signals by Fluorescence and electrophoretic mobility shift technology.Data from the assay component NVS_ENZ_hHDAC3 was analyzed into 1 assay endpoint. This assay endpoint, NVS_ENZ_hHDAC3, was analyzed in the positive analysis fitting direction relative to DMSO as the negative control and baseline of activity. Using a type of enzyme reporter, loss-of-signal activity can be used to understand changes in the enzymatic activity as they relate to the gene HDAC3. Furthermore, this assay endpoint can be referred to as a primary readout, because this assay has produced multiple assay endpoints where this one serves a enzymatic activity function. To generalize the intended target to other relatable targets, this assay endpoint is annotated to the hydrolase intended target family, where the subfamily is histone deacetylase.
Binding assays used specific radioligands (tritiated, iodinated) with non-radioactive competitive displacement ligands in agonist or antagonist protocols (as indicated) and various reference compounds and inhibitors to titrate specific binding to receptors and transporters. Most enzyme assays (CYPs, kinases, phosphatases, proteases, HDACs) used recombinant protein and specific substrates (fluorescence mostly, some colorimetric and radioactive) and inhibitors, followed by a biochemical separation of substrate and product. All assays for the biochemical HTS were initially run in duplicate at a single concentration (10 uM for CYP450 assays and 25 uM for all others). Assay-chemical combinations meeting a pre-defined threshold (e.g., 30% inhibition and other criteria defined below) were then run in singleton concentration-response format with maximum concentration of 20 uM for CYPs and 50 uM for all others. Each assay was run with positive and negative controls, and concurrent controls on every plate. The follow-up (secondary) screen tested active chemical-pairs in concentration series, as well as a few additional assays not tested in the primary screen, some selected negative inactives, and several cases re-run in the concentration series for confirmatory purposes.
As to `Nn1cnnc1`, the compound was called inactive.

Consider `c1cc2ccc3cccc4ccc(c1)c2c34`, for which the result was inactive.

As to `CCOP(=S)(OCC)SCSC(C)(C)C`, the call was inactive.

For another test, the target named is Glycogen synthase kinase-3 beta (Homo sapiens) (UniProt P49841). As to the kind of experiment: NVS_ENZ_hGSK3b: NovaScreen (NVS) Enzymatic Assay for human Glycogen Synthase Kinase-3 beta (GSK3b) (AID 2283165). The gist of the method: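 Recombinant enzyme with specific fluorescent substrate, 1 h, product separated by electrophoretic mobility shift. Primary duplicate screen at 25 uM; actives (e.g. 30% inhibition) followed in singleton concentration-response to 50 uM. Signal loss fitted versus DMSO.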
Sequence of Glycogen synthase kinase-3 beta (Homo sapiens) (P49841 whole entry, looked up): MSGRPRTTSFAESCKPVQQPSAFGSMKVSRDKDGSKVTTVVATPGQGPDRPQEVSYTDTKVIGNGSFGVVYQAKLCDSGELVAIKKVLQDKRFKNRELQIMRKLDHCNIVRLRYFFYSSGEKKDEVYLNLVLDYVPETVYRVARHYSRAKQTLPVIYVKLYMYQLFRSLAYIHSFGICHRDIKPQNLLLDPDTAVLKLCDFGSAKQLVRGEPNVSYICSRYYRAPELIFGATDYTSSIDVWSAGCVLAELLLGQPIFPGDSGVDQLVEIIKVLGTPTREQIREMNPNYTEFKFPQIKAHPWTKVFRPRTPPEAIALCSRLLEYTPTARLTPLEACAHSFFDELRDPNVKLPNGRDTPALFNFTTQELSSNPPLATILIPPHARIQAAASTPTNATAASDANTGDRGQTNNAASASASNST
With `Cc1ccccc1O`, the call was inactive.

In the case of `COc1ccc(O)c(C(C)(C)C)c1`, the call was inactive.

In the case of `C=CC(N)=O`, the result was inactive.

For the compound `Clc1ccc(Cl)cc1`, the compound was classed as inactive.

Consider `Cc1cc(O)ccc1Cl`, for which the compound was called inactive.

Take `O=C(NC(=O)c1cc(F)c(F)cc1Cl)Nc1cc(F)ccc1N1CCC(C(=O)O)CC1`: the compound was called inactive.

On to `Cc1ccccc1[N+](=O)[O-]`, for which the outcome was inactive.

Consider `Cc1ccc(O)c(C)c1`, for which the compound was classed as inactive.

(Values after PubChem BioAssay (EPA / NIEHS).)
